Assay outcomes: PubChem BioAssay, National Center for Advancing Translational Sciences (NCATS)
This is one part of a sample in which hits are shown more often than they occur.
Marburg entry inh – qHTS for inhibitors of binding or entry into cells for Marburg Virus. Marburg virus pseudotyped entry inhibition, cell reporter. Potency, µM (highest dose often 37.8 µM), usual class: inhibitors. hit rate 1.8% among 300,000; calls by dose curve; tested in HEK293 cells
VACV mCherry inh – qHTS for Stage-Specific Inhibitors of Vaccinia Orthopoxvirus: mCherry Reporter Primary qHTS; hit rate 0.63% among 310,000; Potency, µM (series often up to 36.5 µM), most hits filed as inhibitors; Vaccinia virus mCherry reporter infection, fluorescence; calls by dose curve; tested in A549 cells; further: nearly all actives have a fitted effect of over 35% in size
VACV Venus inh – qHTS for Stage-Specific Inhibitors of Vaccinia Orthopoxvirus: Venus Reporter Primary qHTS. Vaccinia virus Venus reporter expression, fluorescence. Potency, µM (top dose mostly 36.5 µM), hits mostly inhibitors. hit rate 0.46% among 330,000. AID 720580, 2013; calls by dose curve; tested in A549 cells; further: nearly all actives have a fitted effect of over 30% in size
LASV entry inh – qHTS for Inhibitors of binding or entry into cells for Lassa Virus; AID 540256, 2011; hit rate 1.2% among 300,000; Lassa virus pseudotype entry inhibition, cell reporter; Potency, µM (titrated, usually from 37.9 µM), hits mostly inhibitors; calls by dose curve; tested in HEK293 cells; further: nearly all actives have a fitted effect of over 50% in size
Shiga toxin inh – A qHTS for Small Molecule Inhibitors of Shiga Toxin; Vero cells, Shiga toxin protein synthesis inhibition reporter; inhibition, % at 38.7 µM; hit rate 9.2% among 290,000; AID 2315, 2010; in the data active means inhibition mostly above about 28%, no sharp cut-off; inactive means mostly below about 43%
CHX counter – Cycloheximide Counterscreen for Small Molecule Inhibitors of Shiga Toxin; cell reporter, cycloheximide protein synthesis inhibition counterscreen; hit rate 12% among 300,000; AID 2314, 2010; max response, %; in the data active means max response mostly above about 13%, no sharp cut-off; inactive means mostly below about 14%; further: read at 38.3 µM for the half of the compounds with a filed dose
Hits are given with their value; 0 = inactive; ? = inconclusive; - = not tested or not shown; + = active, no number.

SMILES	Marburg entry inh	VACV mCherry inh	VACV Venus inh	LASV entry inh	Shiga toxin inh	CHX counter
COC(=O)c1ccc(COc2ncnc3ccccc23)o1	0	0	0	0	0	0
O=C(c1cc(-c2cccc(O)c2)on1)N1CCOCC1	-	0	0	-	23	13
C/C(=N\NC(=O)c1ccc(Cl)cc1)c1ccccn1	0.891µM	?	?	1.26µM	84.6	40.4
CC(=O)c1ccccc1NC(=O)c1ccc(N2CCCC2=O)cc1	0	0	0	11µM	-	-
Cc1ccc(-n2nc(C)c3c(C(=O)NCCc4ccccc4)cc(C)nc32)cc1	-	0	0	0	-	-
CC(NCc1ccc(OCc2ccc(Cl)cc2)cc1)C(O)c1ccccc1 (centres undefined)	13µM	?	?	?	0	0
O=C1c2cccc(NCCNCCO)c2C(=O)c2cccc(NCCNCCO)c21	5.01µM	?	?	?	-	-
COC(=O)NC(CC(C)=O)c1cccc(F)c1 (centres undefined)	0	-	-	-	-	-
C/C(CC(=O)NC12CC3CC(CC(C3)C1)C2)=N\NC(=O)c1ccc(C)cc1	?	0	0	0	17.6	10.5
Cc1cc(O)cc(O)c1C(=O)Cc1cscn1	0	-	0	0	0	0
COc1cc2c(cc1NC(=O)COc1ccc(Br)c(C)c1)oc1ccccc12	0	0	0	?	-	-
CC1=NC(=O)C(N=Nc2cccc(C(=O)O)c2)N1c1ccccc1 (centres undefined)	2.6µM	-	-	2.3µM	104	35
CN(C)C(=O)c1cc(C(=O)c2ccccc2Cl)c[nH]1	?	0	0	0	0	28.9
Cc1cccc(-c2nc3c4ccccc4n(Cc4cccc(Cl)c4)c(=O)n3n2)c1	-	0	0	0	-	-
CSCCC(NS(=O)(=O)c1ccc(C)cc1)C(=O)N1CC=C(c2ccccc2)CC1 (centres undefined)	0	0	0	0	-	-
Cc1cccc(-n2ncc3c(NC4CCCC4)ncnc32)c1	-	0	0	0	-	-
Nn1cnnc1N/N=C\c1ccc(-c2ccccc2[N+](=O)[O-])o1	?	?	0	14µM	0	17
COc1ccc(NC(=O)Nc2ccccn2)cc1OC	-	-	-	-	62.4	33.8
CSc1ccccc1OCc1cc(C(=O)NCC(C)Oc2cccnc2)no1 (centres undefined)	-	0	0	-	-	-
CC1CCc2sc(NC(=S)NC(=O)c3ccccc3)c(C#N)c2C1 (centres undefined)	?	0	0	0	+	26
Cc1ccc(-n2ncc(C(=O)N3CCN(C4CCCCC4)CC3)c2C2CCN(C(=O)OC(C)(C)C)CC2)cc1C	-	0	0	2µM	-	-
C=CCC[C@H](Cc1ccc(F)cc1)C(=O)OC[C@H](Cc1c[nH]c2ccccc12)NC(=O)[C@@H](CC=C)CC(=O)N[C@@H](CO)Cc1ccccc1	-	0	10µM	-	-	-
COc1ccccc1NC(=O)COc1ccc2c(c1)OCO2	-	-	-	-	70	25
CCN(CC)S(=O)(=O)c1ccc(OC)c(NC(=O)c2cn(CC)c3nc(C)ccc3c2=O)c1	-	0	0	-	0	0
O=C1[C@H]2[C@@H]3[C@@H](O)[C@H](O)CC(=NOCc4ccccc4)[C@@H]3CC[C@H]2C(=O)N1C1CCCCC1	0	-	-	0	-	-
SMILES	Marburg entry inh	VACV mCherry inh	VACV Venus inh	LASV entry inh	Shiga toxin inh	CHX counter
CC(=O)c1ccc(OCc2cc(C(=O)NC(C)c3cnn(C)c3)no2)cc1 (centres undefined)	-	-	-	-	94	37
CC(C)n1cnc2c(N(C)c3ccccc3)nc(N(CCN(C)C)Cc3ccccc3)nc21	-	?	12.6µM	-	0	0
O=S(=O)(CCc1nc2ccccc2o1)c1ccc2ccccc2c1	0	-	0	0	0	0
O=C1c2ccccc2C(=O)N1CCCc1nc(-c2ccccn2)no1	0	0	0	0	84	23
COc1ccc(OCc2cc(C(=O)N3CCCCCCC3)no2)c(Cl)c1	0	0	0	0	61	40
Cn1c(N/N=C/c2c[nH]c3ccccc23)nc2ccccc21	?	?	?	?	167	45
Cc1ccc(CNC(=O)Cn2ncc3c([nH]c4ccc(C)cc43)c2=O)cc1	-	0	0	0	-	-
Cc1nc(-c2ccccc2)sc1C(=O)NN	0	-	-	0	0	0
COc1cccc(C(c2sc3nc(-c4ccco4)nn3c2O)N2CCCC2)c1 (centres undefined)	-	0	0	0	-	-
CCCCN1C(=O)C(CC(=O)NCc2cccc3ccccc23)CC(C(=O)N(C(C)C)C(C)C)=C1C (centres undefined)	-	0	0	-	-	-
CCn1c(O)c(N=NC(=O)CNc2ccc(C)cc2)c2ccccc21	0	0	0	?	0	0
Cc1ccc(N2C(=O)C[C@H](Cn3nc(C)cc3C)C2=O)cc1	0	-	-	-	-	-
Cc1ccc2oc(=O)n(CCNC(=O)Nc3ccccc3Cl)c2c1	0	0	0	?	-	-
O=C(CCN1C(=O)c2ccccc2S1(=O)=O)Nc1ccc(F)c([N+](=O)[O-])c1	0	0	0	0	-	-
Cc1nc(NCCOc2ccccc2)sc1C(=O)Nc1ccccc1	-	-	-	-	92	59
CCOC(=O)CSc1nc2ccc(N)cc2s1	0	-	0	0	0	0
COc1ccccc1NC(=O)Cn1ccn(-c2cccc3ccccc23)c(=O)c1=O	?	0	0	0	-	-
O=C1C(=O)N(Cc2ccncc2)C(c2cccc(O)c2)/C1=C(\O)c1ccc2c(c1)OCCO2 (centres undefined)	-	-	-	-	78	32
O=C(Cn1nc(-c2ccccc2)c2ccccc2c1=O)Nc1ccccn1	?	-	?	?	0	46
CSc1cccc(NC(=O)c2cccc3cccnc23)c1	?	0	0	0	98	34
CN(C(=O)C1CCCO1)c1nnc(-c2ccncc2)s1 (centres undefined)	0	0	0	0	0	0
O=C(COC(=O)/C=C/c1cccc(C(F)(F)F)c1)NCc1cccs1	0	0	0	0	-	-
CC(=O)Nc1ccc(S(=O)(=O)NCC(=O)OCC(=O)NC(=O)C2CCCCC2)cc1	0	0	0	?	0	20.9
COc1ccccc1NC(=O)C1CCC(CNc2c(N3CCCCC3)c(=O)c2=O)CC1 (centres undefined)	-	-	-	-	0	0
CCOC(=O)c1c(C)n(-c2ccc(C)cc2)c2c(C(C(C)=O)C(=O)O)c(Br)c(O)c(O)c12 (centres undefined)	0	-	?	?	0	0
SMILES	Marburg entry inh	VACV mCherry inh	VACV Venus inh	LASV entry inh	Shiga toxin inh	CHX counter
CC(C)Oc1ccc(/C(O)=C2/C(=O)C(=O)N(Cc3cccnc3)C2c2ccco2)cc1 (centres undefined)	0	0	0	0	72	62
O=c1oc2cc(O)ccc2cc1-c1ccccc1	-	-	-	-	53.7	38.1
S=c1[nH]cnc2sc(-c3ccccc3)cc12	0	0	0	-	76.6	31.0
O=C(CSc1ccc(Cl)cc1)Nn1cnnc1	0	-	-	0	0	0
CC(C)(C)c1ccc(-n2ncc3c2CCCC3NC(=O)c2csnn2)cc1 (centres undefined)	0	0	0	0	0	0
Cc1ccccc1NC(=S)NNC(=O)c1ccco1	0	0	0	0	52	32
Cc1ccc(NC(=O)c2ccc(NC(=O)CCS(=O)(=O)c3cccs3)cc2)cc1F	0	0	0	0	-	-
CCN(CC)CC1C(=O)N(c2ccc(OC)cc2)C1c1ccccc1 (centres undefined)	8.9µM	0	0	?	0	0
Cc1cccc(-c2nc3c4ccccc4nc(NCCc4ccccc4)n3n2)c1	0	0	0	-	-	-
CCOc1ccc(NC(=O)/C(C#N)=C\c2ccc(N3CCCC3)c(C)c2)cc1	0	0	0	0	-	-
